The source made the active and inactive calls. The calls were made as follows: active = hit-call score of the fitted dose curve at least 0.9, where 1 is the maximum; inactive = score below 0.9.
Assays:
[1] = ATG_E_Box_CIS: Attagene CIS-FACTORIAL HepG2 Assay for human Enhancer Box (E-box) (AID 2282936); conditions: HepG2 E-box cis-reporter transcription, actives raise or lower the signal
In short: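 E-box-driven reporter transcripts measured in transiently transfected HepG2 after 24 h exposure: RNA reverse-transcribed, PCR-amplified, fluorescently labelled, digested and resolved by capillary electrophoresis. Gain or loss relative to DMSO.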

[2] = ATG_M_61_CIS: Attagene CIS-FACTORIAL HepG2 Assay for M61 Transcription Factor (Internal Marker) (AID 2282937); conditions: HepG2 Attagene CIS-FACTORIAL M61 internal marker reporter; actives raise or lower the signal
In short: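 Background-control endpoint: HepG2 cells with cis-regulated reporter constructs, 24 h exposure, reporter mRNA detected via fluorescent primer extension and capillary electrophoresis; values from bidirectional fitting with DMSO baseline.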

[3] = ATG_EGR_CIS: Attagene CIS-FACTORIAL HepG2 Assay for human Early Growth Response 1 (EGR1) (AID 2282938); conditions: HepG2 Attagene CIS-FACTORIAL EGR reporter mRNA; actives raise or lower the signal
In short: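 Endpoint derived by bidirectional fitting versus DMSO vehicle. Method: cis-promoter reporter units transfected into HepG2, 24 h dosing, RNA isolation, RT-PCR with 6-FAM primer extension and HpaI digestion, then capillary electrophoresis fluorescence detection.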

[4] = ATG_ERE_CIS: Attagene CIS-FACTORIAL HepG2 Assay for Estrogen Response Element (ERE) (AID 2282940); conditions: HepG2 ERE cis-reporter, Attagene RNA transcript; actives raise or lower the signal
In short: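 HepG2 cells transiently transfected with multiplexed cis-element reporter units, measuring endogenous transcription factor activity; ERE reporter mRNA quantified after 24 h exposure by RT-PCR, fluorescent labelling, HpaI digestion and capillary electrophoresis. Bidirectional change versus DMSO.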

[5] = ATG_Ets_CIS: Attagene CIS-FACTORIAL HepG2 Assay for human Erythroblast Transformation Specific (ETS) (AID 2282941); conditions: HepG2 ETS cis-reporter transcription, actives raise or lower the signal
In short: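 RT-PCR/capillary electrophoresis fluorescence read-out of reporter mRNA; HepG2 transient multi-reporter transfection; 24 h compound exposure; gain or loss of signal fitted bidirectionally relative to DMSO.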

[6] = molecular target: Hepatocyte nuclear factor 3-beta (Homo sapiens) (UniProt Q9Y261); test: ATG_FoxA2_CIS: Attagene CIS-FACTORIAL HepG2 Assay for human Forkhead box A2 (FOXA2) (AID 2282942); conditions: HepG2 cis-reporter transcription factor activity, 24 h; actives raise or lower the signal
In short: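 Measured: reporter mRNA induction or loss in HepG2 transiently carrying multiple cis-regulated reporter units, 24 h after dosing. Quantified by RT-PCR plus capillary electrophoresis, normalised to DMSO.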

[7] = ATG_FoxO_CIS: Attagene CIS-FACTORIAL HepG2 Assay for human Forkhead box O (FoxO) (AID 2282943); conditions: HepG2 Attagene cis-reporter, FoxO element, mRNA; actives raise or lower the signal
In short: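 Human hepatoma HepG2 cells carry transiently introduced reporter transcription units controlled by cis promoter elements. Chemical treatment lasted 24 h, and mRNA signal was compared with DMSO.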

[8] = ATG_GATA_CIS: Attagene CIS-FACTORIAL HepG2 Assay for human GATA Binding Protein (AID 2282944); conditions: HepG2 GATA cis-element reporter, Attagene multiplex mRNA; actives raise or lower the signal
In short: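 HepG2 cells transiently transfected with multiplexed cis-element reporter units measure endogenous GATA activity; after 24 h compound exposure, reporter mRNA quantified by RT-PCR and capillary electrophoresis. Changes fitted in both directions vs DMSO.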

[9] = ATG_GLI_CIS: Attagene CIS-FACTORIAL HepG2 Assay for human Zinc Finger Protein GLI1 (AID 2282945); conditions: HepG2, Attagene cis-factorial reporter mRNA, GLI element; actives raise or lower the signal
In short: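 Bidirectional curve fits relative to DMSO, using reporter mRNA levels from RT-PCR plus capillary electrophoresis. Cells were HepG2 transiently carrying cis-regulated reporter constructs, harvested 24 h after dosing.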

[10] = ATG_ISRE_CIS: Attagene CIS-FACTORIAL HepG2 Assay for human Interferon Regulatory Factor 1 (IRF1) binding to an Interferon-Stimulated Response Element (ISRE) (AID 2282948); conditions: HepG2 ISRE cis-reporter (Attagene), mRNA transcription readout; actives raise or lower the signal
In short: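 Read-out: fluorescent RT-PCR products resolved by capillary electrophoresis, reporting endogenous transcription factor activity via ISRE-driven reporter mRNA in transfected HepG2 cells dosed for 24 h; gain or loss fitted relative to DMSO.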

[11] = ATG_M_32_CIS: Attagene CIS-FACTORIAL HepG2 Assay for M32 Transcription Factor (Internal Marker) (AID 2282949); conditions: HepG2 Attagene cis-factorial M32 reporter, mRNA; actives raise or lower the signal;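 also: background control marker of the multiplexed CIS panel rather than a real target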
In short: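 HepG2 human liver cells transiently transfected with cis-promoter-driven multiple reporter transcription units, dosed 24 h. Reporter mRNA quantified by RT-PCR, FAM-labelled primer extension, HpaI digest and capillary electrophoresis; bidirectional fit versus DMSO baseline.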

[12] = ATG_M_06_CIS: Attagene CIS-FACTORIAL HepG2 Assay for M06 Transcription Factor (Internal Marker) (AID 2282950); conditions: HepG2 Attagene CIS-FACTORIAL M06 internal marker reporter; actives raise or lower the signal
In short: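 Internal background marker within multiplexed cis-reporter HepG2 system. Cells transiently transfected, dosed 24 h; reporter mRNA measured by RT-PCR, HpaI digestion and capillary electrophoresis. Bidirectional fit relative to DMSO.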

[13] = molecular target: Hypoxia-inducible factor 1-alpha (Homo sapiens) (UniProt Q16665); test: ATG_HIF1a_CIS: Attagene CIS-FACTORIAL HepG2 Assay for human Hypoxia Inducible Factor 1 (HIF1A) (AID 2282951); conditions: HepG2 Attagene cis-factorial HIF1a reporter transcription; actives raise or lower the signal
In short: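 Dosed 24 h, transfected HepG2 cells yielded total RNA whose reporter transcripts were RT-PCR-amplified and sized by capillary electrophoresis using fluorescent labelling; DMSO defined baseline, with gain and loss of signal both fitted.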

[14] = molecular target: Hepatocyte nuclear factor 6 (Homo sapiens) (UniProt Q9UBC0); test: ATG_HNF6_CIS: Attagene CIS-FACTORIAL HepG2 Assay for human Hepatocyte Nuclear Factor 6 (HNF6) (AID 2282952); conditions: HepG2 Attagene cis-factorial HNF6 reporter transcription; actives raise or lower the signal
In short: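 Using cis-element reporters in HepG2 liver cells, the assay tracks endogenous factor-driven transcription 24 h post-dosing. Signal comes from 6-FAM-labelled, HpaI-digested RT-PCR fragments, with gain or loss scored against DMSO.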

[15] = molecular target: Heat shock factor protein 1 (Homo sapiens) (UniProt Q00613); test: ATG_HSE_CIS: Attagene CIS-FACTORIAL HepG2 Assay for human Heat Shock Transcription Factor 1 (HSE) (AID 2282953); conditions: HepG2 HSE cis-reporter, Attagene RNA transcription; actives raise or lower the signal
In short: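 HepG2 cells transfected with cis-promoter reporter units sensing endogenous transcription factor activity; reporter mRNA quantified 24 h post-dose by RT-PCR and capillary electrophoresis of 6-FAM-labelled products. Bidirectional fitting against DMSO.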

[16] = ATG_MRE_CIS: Attagene CIS-FACTORIAL HepG2 Assay for human Metal Responsive Element (MRE) (AID 2282954); conditions: HepG2 MRE cis-reporter transcription, Attagene multiplex; actives raise or lower the signal
In short: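 Endogenous MRE-dependent transcription read as reporter mRNA in transiently transfected human HepG2 cells at 24 h. RNA reverse-transcribed, PCR-amplified, labelled and resolved by capillary electrophoresis; gain or loss relative to DMSO.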

[17] = ATG_GRE_CIS: Attagene CIS-FACTORIAL HepG2 Assay for human Glucocorticoid Response Elements (GRE) (AID 2282947); conditions: HepG2 GRE cis-reporter, Attagene multiplex mRNA; actives raise or lower the signal
In short: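 Reporter transcripts read by RT-PCR with capillary electrophoresis fluorescence after a 24 h chemical exposure of HepG2 cells transiently transfected with multiple cis-element reporter units. Gain or loss fitted against DMSO.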

[18] = ATG_PBREM_CIS: Attagene CIS-FACTORIAL HepG2 Assay for human Phenobarbital-responsive Enhancer Module (PBREM) (AID 2282955); conditions: HepG2 PBREM cis-reporter, Attagene multiplexed transcription; actives raise or lower the signal
In short: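 Transfected liver-derived HepG2 cells exposed 24 h; PBREM reporter transcript quantified via RT-PCR and capillary electrophoresis, with activity in either direction referenced to DMSO.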

[19] = molecular target: Bile acid receptor (Homo sapiens) (UniProt Q96RI1); test: ATG_IR1_CIS: Attagene CIS-FACTORIAL HepG2 Assay for human Nuclear Receptor Subfamily 1 Group H Member 4 (NR1H4), IR1 submotif (AID 2282946); conditions: IR1 reporter transcription, actives raise or lower the signal
In short: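 HepG2 cells transiently transfected with multiplexed cis-element reporter units read endogenous transcription factor activity. After 24 h compound exposure, reporter mRNA was quantified by RT-PCR, fluorescent labelling, HpaI digestion and capillary electrophoresis; bidirectional fitting versus DMSO baseline.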

Measured: AC50

Chain of Hypoxia-inducible factor 1-alpha (Homo sapiens) (Q16665 whole entry, looked up): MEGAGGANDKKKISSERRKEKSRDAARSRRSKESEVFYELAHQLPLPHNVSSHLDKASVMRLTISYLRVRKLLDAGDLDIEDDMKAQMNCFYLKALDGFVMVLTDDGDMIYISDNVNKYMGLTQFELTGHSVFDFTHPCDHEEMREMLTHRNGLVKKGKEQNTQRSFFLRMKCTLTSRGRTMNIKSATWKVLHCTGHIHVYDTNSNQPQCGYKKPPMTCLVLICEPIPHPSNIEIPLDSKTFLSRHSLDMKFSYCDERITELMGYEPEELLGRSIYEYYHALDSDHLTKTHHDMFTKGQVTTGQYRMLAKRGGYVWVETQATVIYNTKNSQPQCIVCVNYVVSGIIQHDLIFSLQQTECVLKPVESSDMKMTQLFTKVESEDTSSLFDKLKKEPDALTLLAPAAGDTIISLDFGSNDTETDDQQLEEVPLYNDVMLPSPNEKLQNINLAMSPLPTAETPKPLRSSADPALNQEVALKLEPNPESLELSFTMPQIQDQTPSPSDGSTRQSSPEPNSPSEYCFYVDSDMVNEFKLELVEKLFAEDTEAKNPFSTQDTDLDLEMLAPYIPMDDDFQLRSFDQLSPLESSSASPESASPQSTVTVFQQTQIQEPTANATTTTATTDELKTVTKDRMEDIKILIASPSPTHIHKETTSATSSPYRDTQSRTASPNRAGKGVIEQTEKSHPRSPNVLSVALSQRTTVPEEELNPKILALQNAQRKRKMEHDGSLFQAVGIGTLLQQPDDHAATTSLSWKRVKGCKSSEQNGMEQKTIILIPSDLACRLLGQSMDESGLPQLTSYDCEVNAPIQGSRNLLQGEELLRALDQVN
Chain of Bile acid receptor (Homo sapiens) (Q96RI1 whole entry, looked up): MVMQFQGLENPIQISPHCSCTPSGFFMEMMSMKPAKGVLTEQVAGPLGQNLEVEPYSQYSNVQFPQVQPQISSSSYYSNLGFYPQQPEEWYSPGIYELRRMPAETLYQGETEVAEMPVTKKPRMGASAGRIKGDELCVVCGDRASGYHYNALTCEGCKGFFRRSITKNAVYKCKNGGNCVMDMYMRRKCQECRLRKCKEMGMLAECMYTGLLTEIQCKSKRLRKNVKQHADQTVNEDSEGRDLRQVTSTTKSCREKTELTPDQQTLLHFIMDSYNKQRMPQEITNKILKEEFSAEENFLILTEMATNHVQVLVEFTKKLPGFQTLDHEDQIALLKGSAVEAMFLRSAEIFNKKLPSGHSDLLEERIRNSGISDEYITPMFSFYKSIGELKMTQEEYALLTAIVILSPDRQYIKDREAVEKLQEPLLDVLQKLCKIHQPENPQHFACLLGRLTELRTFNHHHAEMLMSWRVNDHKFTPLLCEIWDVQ
Chain of Hepatocyte nuclear factor 3-beta (Homo sapiens) (Q9Y261 whole entry, looked up): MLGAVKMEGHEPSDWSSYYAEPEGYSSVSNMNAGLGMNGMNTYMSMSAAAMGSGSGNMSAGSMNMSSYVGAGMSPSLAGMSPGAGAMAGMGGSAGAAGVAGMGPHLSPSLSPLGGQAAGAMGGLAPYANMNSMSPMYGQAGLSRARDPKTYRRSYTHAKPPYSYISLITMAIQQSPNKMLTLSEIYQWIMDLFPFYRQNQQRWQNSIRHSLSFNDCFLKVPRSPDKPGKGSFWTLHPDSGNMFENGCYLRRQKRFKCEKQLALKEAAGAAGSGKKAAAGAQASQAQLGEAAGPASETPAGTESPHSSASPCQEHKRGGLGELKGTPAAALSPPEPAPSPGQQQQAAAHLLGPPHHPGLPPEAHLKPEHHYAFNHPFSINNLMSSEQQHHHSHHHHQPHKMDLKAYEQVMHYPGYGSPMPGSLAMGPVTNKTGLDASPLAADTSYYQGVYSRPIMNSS
Chain of Hepatocyte nuclear factor 6 (Homo sapiens) (Q9UBC0 whole entry, looked up, the tested form may be a part): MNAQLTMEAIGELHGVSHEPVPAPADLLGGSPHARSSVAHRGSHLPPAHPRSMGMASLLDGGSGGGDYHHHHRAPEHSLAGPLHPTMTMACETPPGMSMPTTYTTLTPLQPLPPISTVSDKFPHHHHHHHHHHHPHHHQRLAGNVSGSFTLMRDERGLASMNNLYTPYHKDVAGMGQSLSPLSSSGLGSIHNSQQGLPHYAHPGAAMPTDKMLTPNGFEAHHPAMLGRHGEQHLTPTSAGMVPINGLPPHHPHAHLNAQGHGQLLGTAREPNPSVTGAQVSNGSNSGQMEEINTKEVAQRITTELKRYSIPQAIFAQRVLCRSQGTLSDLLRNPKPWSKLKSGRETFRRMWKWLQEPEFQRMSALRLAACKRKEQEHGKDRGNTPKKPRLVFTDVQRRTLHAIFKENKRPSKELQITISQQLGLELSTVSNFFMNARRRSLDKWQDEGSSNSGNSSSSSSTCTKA
Chain of Heat shock factor protein 1 (Homo sapiens) (Q00613 whole entry, looked up): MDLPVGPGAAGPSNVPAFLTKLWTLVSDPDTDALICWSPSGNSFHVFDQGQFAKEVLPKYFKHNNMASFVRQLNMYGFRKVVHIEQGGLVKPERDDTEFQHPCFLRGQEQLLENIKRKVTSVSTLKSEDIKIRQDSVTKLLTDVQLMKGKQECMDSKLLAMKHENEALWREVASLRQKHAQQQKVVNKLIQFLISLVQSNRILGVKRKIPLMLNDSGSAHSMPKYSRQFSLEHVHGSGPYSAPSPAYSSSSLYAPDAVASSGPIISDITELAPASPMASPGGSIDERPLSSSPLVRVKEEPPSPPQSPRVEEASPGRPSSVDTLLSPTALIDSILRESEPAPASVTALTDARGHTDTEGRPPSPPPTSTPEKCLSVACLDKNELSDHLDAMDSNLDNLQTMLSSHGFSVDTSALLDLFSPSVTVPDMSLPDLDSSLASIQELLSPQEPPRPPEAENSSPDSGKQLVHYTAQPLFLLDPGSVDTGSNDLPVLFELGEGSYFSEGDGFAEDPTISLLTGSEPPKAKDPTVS

CC(C)CCO
not listed: [17] | [18] | [19]
inactive: all other assays above

NC(=O)NO
not listed: [4] | [13] | [16] | [19]
inactive: all other assays above

COC(=O)c1ccccc1O
not listed: [15] | [16] | [17] | [18] | [19]
inactive: all other assays above

CC1(C)C(=O)N(Br)C(=O)N1Br
not listed: [4] | [16]
inactive: all other assays above

CCN(C(=O)c1cc(C)cc(OC[C@H](C)Nc2ccncc2)c1)C(C)C
active: [19] 42 µM
not listed: [4]
inactive: all other assays above

Cc1ccc(C)c(O)c1
not listed: [4]
inactive: all other assays above

CCCCCCCCO
not listed: [16] | [19]
inactive: all other assays above

Clc1nc(Cl)c(Cl)c(Cl)c1Cl
not listed: [4] | [16] | [19]
inactive: all other assays above
